Drawing on PubChem BioAssay (EPA / NIEHS), this text covers AC50 and outcome for one molecule.

Records with an inconclusive call do not appear. Calls of active or inactive are those of the source. Rule for the calls, unless noted: active = hit-call score of the fitted dose curve at least 0.9, where 1 is the maximum; inconclusive = response in the unintended direction; inactive = score below 0.9.

Usually AC50 stands for the concentration at which the activity in the assay is half-maximal.

For test [1], the target named is Cellular tumor antigen p53 (Homo sapiens) (UniProt P04637). Briefly: TOX21_p53_BLA_p2_ratio: Tox21 HCT-116 p53 Agonism Beta-lactamase Assay, Ratio, Phase 2 (AID 2283592). In short, it runs like this:
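In this cell-based reporter format, HCT116 cells were dosed with chemicals delivered from DMSO by 217-fold dilution and incubated 16 h at 37C. Emission at 460 and 530 nm after 2 h CCF4-AM loading provided the ratio, fitted upward versus DMSO.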

The nature of test [2]: TOX21_p53_BLA_p3_viability: Viability Assessment in the Tox21 HCT-116 p53 Agonism Beta-lactamase Assay, Phase 3 (AID 2283593).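 Note: cells exposed to compound for 16 h before reading.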 In short, it runs like this: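 HCT-116 cells (4000/well) rested 5 h at 37C, then got DMSO compounds by pin tool (217-fold dilution) for 16 h at 37C, 5% CO2. After the bla read, CellTiter-Glo was added and luminescence read at 30 min, room temperature.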

Test [3] has as its target Cellular tumor antigen p53 (Homo sapiens) (UniProt P04637). Briefly: TOX21_p53_BLA_p3_ratio: Tox21 HCT-116 p53 Agonism Beta-lactamase Assay, Ratio, Phase 3 (AID 2283596). In a few lines:
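HCT116 p53-bla cells (4000/well) given compound in DMSO (217-fold dilution) after 5 h, incubated 16 h at 37C. CCF4-AM substrate 2 h at room temperature; 460/530 nm emission ratio, gain fitted against DMSO.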

A short description of test [4]: TOX21_p53_BLA_p4_viability: Viability Assessment in the Tox21 HCT-116 p53 Agonism Beta-lactamase Assay, Phase 4 (AID 2283597).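 Note: hits lower the luminescence signal meaning cytotoxicity.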 In a few lines: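 We seeded HCT116 p53 reporter cells at 4000/well and waited 5 h. We then added compounds in DMSO at a 217-fold dilution and incubated for 16 h. Viability was read as CellTiter-Glo luminescence after 30 min at RT.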
Test [5] concerns the target Cellular tumor antigen p53 (Homo sapiens) (UniProt P04637). Briefly: TOX21_p53_BLA_p5_ratio: Tox21 HCT-116 p53 Agonism Beta-lactamase Assay, Ratio, Phase 5 (AID 2283599). In a few lines: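 HCT-116 cells carrying a p53-inducible beta-lactamase reporter were seeded at 4000 cells/well and dosed after 5 h with compound in DMSO (217-fold dilution). After 16 h at 37C, CCF4-AM substrate was added for 2 h, and the 460/530 nm emission ratio was scored as gain-of-signal versus DMSO.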

Test [6] in a line: TOX21_p53_BLA_p5_viability: Viability Assessment in the Tox21 HCT-116 p53 Agonism Beta-lactamase Assay, Phase 5 (AID 2283600). In a few lines:
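Compounds, pinned from DMSO at 217-fold dilution, were left on the cells for 16 h. The viability endpoint was ATP content measured by CellTiter-Glo luminescence, where falling signal reflects cytotoxicity.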

Test [7] deals with Cellular tumor antigen p53 (Homo sapiens) (UniProt P04637). Put plainly: TOX21_p53_BLA_p4_ratio: Tox21 HCT-116 p53 Agonism Beta-lactamase Assay, Ratio, Phase 4 (AID 2283601). In a few lines:
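HCT116 cells carrying an inducible beta-lactamase reporter were plated at 4000 cells/well, rested 5 h, then exposed to compounds in DMSO (217-fold dilution) for 16 h at 37C. CCF4-AM substrate was loaded 2 h at room temperature; 460/530 nm emission ratio scored gain-of-signal versus DMSO.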

Test [8] deals with Thyroperoxidase (TPO), gene 54314. Briefly: CCTE_Simmons_AUR_rTPO: CCTE's Amplex UltraRed Assay for Thyroperoxidase (TPO) Inhibition, Simmons Lab (AID 2283662). In short, it runs like this: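 Cell-free peroxidase activity assay using rat thyroid gland microsomes with excess H2O2 (300 uM) and 25 uM Amplex UltraRed. Compounds tested from 5 nM to 87.5 uM; fluorescence measured after 30 min at 37C, analysed relative to DMSO baseline.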

Test [9] concerns the target Luciferin 4-monooxygenase (Photinus pyralis) (UniProt P08659). Put plainly: CCTE_Simmons_QuantiLum_inhib_2: CCTE's Firefly Luciferase Inhibition Assay, Simmons Lab (AID 2283767). In short, it runs like this: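 Luminescence loss relative to DMSO vehicle defines inhibition; detection reagent containing 150 uM D-luciferin and 147 uM dATP (final, pH 7.8) is injected immediately before each read. Enzyme is preincubated with an 8-point titration (5 nM–87.5 uM final) for 30 min at 37C.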

Test [10] has as its target Nucleoli Translocation, AR (gene 367) (UniProt P10275). Put plainly: UPITT_HCI_U2OS_AR_TIF2_Nucleoli_Antagonist: University of Pittsburgh U2OS Androgen Receptor-Transcriptional Intermediary Factor 2 (AR-TIF2) Antagonism High Content Imaging Assay for Nucleoli Translocation (AID 2283997). In short, it runs like this:
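U2OS cells expressing RFP-tagged human AR and GFP-tagged TIF2 were imaged by high-content fluorescence microscopy for red AR signal in the nucleolar region. Compounds were screened at 20 uM final (0.2% DMSO), with activity fitted relative to DHT as baseline.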

For test [11] the target is unchanged. Briefly: UPITT_HCI_U2OS_AR_TIF2_Nucleoli_Agonist: University of Pittsburgh U2OS Androgen Receptor-Transcriptional Intermediary Factor 2 (AR-TIF2) Agonism High Content Imaging Assay for Nucleoli Translocation (AID 2283998). In short, it runs like this:
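RFP-AR / GFP-TIF2 cells; cpds diluted in serum-free medium; single-point screen 20 uM final (0.2% DMSO), actives confirmed in triplicate; conc-response 0.195–50 uM final (0.5% DMSO). Readout: nucleolar red fluorescence, positive direction vs DMSO.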

Test [12] has as its target Ratio of Nucleoli Translocation and Cytoplasm, AR (gene 367) (UniProt P10275). Briefly: UPITT_HCI_U2OS_AR_TIF2_Nucleoli_Cytoplasm_Ratio_Antagonist: University of Pittsburgh U2OS Androgen Receptor-Transcriptional Intermediary Factor 2 (AR-TIF2) Antagonism High Content Imaging Assay for Ratio of Nucleoli Translocation and Cytoplasm (AID 2283999).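 Note: antagonists lower the DHT-driven ratio of nucleolar to cytoplasmic red signal.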 In a few lines:
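Human osteosarcoma U2OS line, AR fused to RFP, coactivator TIF2 fused to GFP. Cpds 20 uM final, 0.2% DMSO (screen); 0.195–50 uM final, 0.5% DMSO (CRC). Endpoint: nucleoli/cytoplasm red signal ratio, DHT as baseline, loss-of-signal antagonist mode.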

For test [13] the target is unchanged. Briefly: UPITT_HCI_U2OS_AR_TIF2_Nucleoli_Cytoplasm_Ratio_Agonist: University of Pittsburgh U2OS Androgen Receptor-Transcriptional Intermediary Factor 2 (AR-TIF2) Agonism High Content Imaging Assay for Ratio of Nucleoli Translocation and Cytoplasm (AID 2284000).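 Note: hits raise the red nucleolar to cytoplasm ratio above vehicle.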 In a few lines: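 U2OS cells expressing RFP-tagged human AR and GFP-tagged TIF2 were imaged by high-content fluorescence microscopy. The endpoint is the ratio of nucleolar to cytoplasmic red fluorescence, fitted for gain of signal relative to DMSO. Concentration-response spanned 0.195 to 50 uM final (0.5% DMSO).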

Test [14] is described as follows: CCTE_Harrill_HTTr_Viability_MCF7: CCTE's 6-hour Cell Viability Assessment for the High-Throughput Transcriptomics (HTTr) Platform, in MCF-7 cells cultured in DMEM + 10% fetal bovine serum, Harrill Lab (AID 2284010; active = hit-call score of the fitted dose curve at least 0.9, where 1 is the maximum; inactive = score below 0.9). In a few lines:
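Cells were dosed with chemicals in an eight-point dilution series, imaged 6 hours later for propidium iodide uptake, and the endpoint was analyzed by bidirectional fitting against DMSO as negative control.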

A short description of test [15]: CCTE_Harrill_HTTr_Apoptosis_MCF7: CCTE's 6-hour Apoptosis Assessment for the High-Throughput Transcriptomics (HTTr) Platform, in MCF-7 cells cultured in DMEM + 10% fetal bovine serum, Harrill Lab (AID 2284011; active = hit-call score of the fitted dose curve at least 0.9, where 1 is the maximum; inactive = score below 0.9). In short, it runs like this: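 Read-out: CellEvent Caspase 3/7 Green signal by high content imaging, gain-of-signal indicating apoptosis. MCF-7 cells, DMEM + 10% FBS, eight-point dilution series, 6 h exposure. Curves fitted bidirectionally relative to DMSO negative control.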

Test [16] can be described thus: CCTE_Shafer_MEA_dev_firing_rate_mean: CCTE's Neural Network Formation Assay for Mean Firing Rate, Shafer Lab (AID 2284031; active = hit-call score of the fitted dose curve at least 0.9, where 1 is the maximum; inactive = score below 0.9;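 note: AUC of well mean spike rate recorded on DIV 5 7 9 and 12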). In short, it runs like this: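 Rat primary cortical neurons were seeded on multielectrode arrays and treated from plating through day 12, with redosing at each feed. Spontaneous spiking was recorded four times; mean firing rate AUC was fitted downward against DMSO.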

Test [17] is described as follows: CCTE_Shafer_MEA_dev_per_burst_spike_percent: CCTE's Neural Network Formation Assay for Percent of Spikes in a Burst, Shafer Lab (AID 2284032; active = hit-call score of the fitted dose curve at least 0.9, where 1 is the maximum; inactive = score below 0.9). In a few lines: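 Rat primary cortical neurons on 16-electrode MEA wells, dosed from plating day 0 for 12 days with renewal on DIV 5 and 9; spikes-in-bursts percentage averaged over bursting electrodes, collapsed as AUC across days 5, 7, 9, 12; loss direction versus DMSO.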

Chain of Cellular tumor antigen p53 (Homo sapiens) (P04637 whole entry, looked up): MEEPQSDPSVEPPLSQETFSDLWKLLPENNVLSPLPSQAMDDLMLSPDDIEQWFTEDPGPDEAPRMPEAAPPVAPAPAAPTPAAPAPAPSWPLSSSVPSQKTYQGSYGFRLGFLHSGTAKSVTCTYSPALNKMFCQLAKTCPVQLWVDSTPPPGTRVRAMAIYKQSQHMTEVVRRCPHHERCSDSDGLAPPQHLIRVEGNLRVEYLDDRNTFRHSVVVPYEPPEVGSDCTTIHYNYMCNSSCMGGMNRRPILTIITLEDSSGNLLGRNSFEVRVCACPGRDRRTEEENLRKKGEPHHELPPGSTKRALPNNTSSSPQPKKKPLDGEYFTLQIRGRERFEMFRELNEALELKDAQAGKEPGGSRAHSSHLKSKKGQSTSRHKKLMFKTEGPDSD
Chain of Ratio of Nucleoli Translocation and Cytoplasm, AR (gene 367) (P10275 whole entry, looked up, the tested form may be a part): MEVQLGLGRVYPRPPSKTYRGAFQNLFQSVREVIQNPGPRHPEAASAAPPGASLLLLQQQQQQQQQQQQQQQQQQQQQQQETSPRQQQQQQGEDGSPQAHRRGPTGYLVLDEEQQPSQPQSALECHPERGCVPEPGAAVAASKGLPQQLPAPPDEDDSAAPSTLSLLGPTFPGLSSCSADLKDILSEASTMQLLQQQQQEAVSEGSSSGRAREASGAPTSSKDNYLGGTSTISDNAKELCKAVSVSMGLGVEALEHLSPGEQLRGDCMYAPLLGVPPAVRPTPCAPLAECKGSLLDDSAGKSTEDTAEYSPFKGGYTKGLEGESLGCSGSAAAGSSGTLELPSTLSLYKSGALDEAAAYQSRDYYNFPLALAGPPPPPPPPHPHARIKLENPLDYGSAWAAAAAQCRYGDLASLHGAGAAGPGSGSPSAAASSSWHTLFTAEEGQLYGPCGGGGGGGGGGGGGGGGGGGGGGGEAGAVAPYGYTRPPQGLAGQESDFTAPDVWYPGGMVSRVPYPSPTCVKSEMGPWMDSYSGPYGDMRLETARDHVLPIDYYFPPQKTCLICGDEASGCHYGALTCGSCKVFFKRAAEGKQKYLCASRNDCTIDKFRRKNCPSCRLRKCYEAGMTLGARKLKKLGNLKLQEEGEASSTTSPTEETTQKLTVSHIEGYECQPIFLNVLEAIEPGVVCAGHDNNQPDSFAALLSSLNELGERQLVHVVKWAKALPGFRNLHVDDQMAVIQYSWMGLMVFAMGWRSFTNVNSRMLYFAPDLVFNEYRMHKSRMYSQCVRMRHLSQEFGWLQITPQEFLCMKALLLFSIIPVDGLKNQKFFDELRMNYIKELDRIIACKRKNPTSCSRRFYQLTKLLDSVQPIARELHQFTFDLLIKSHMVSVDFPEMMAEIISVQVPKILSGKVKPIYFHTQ
Chain of Nucleoli Translocation, AR (gene 367) (P10275 whole entry, looked up): as the sequence (P10275 whole entry, looked up, the tested form may be a part) above
Chain of Luciferin 4-monooxygenase (Photinus pyralis) (P08659 whole entry, looked up): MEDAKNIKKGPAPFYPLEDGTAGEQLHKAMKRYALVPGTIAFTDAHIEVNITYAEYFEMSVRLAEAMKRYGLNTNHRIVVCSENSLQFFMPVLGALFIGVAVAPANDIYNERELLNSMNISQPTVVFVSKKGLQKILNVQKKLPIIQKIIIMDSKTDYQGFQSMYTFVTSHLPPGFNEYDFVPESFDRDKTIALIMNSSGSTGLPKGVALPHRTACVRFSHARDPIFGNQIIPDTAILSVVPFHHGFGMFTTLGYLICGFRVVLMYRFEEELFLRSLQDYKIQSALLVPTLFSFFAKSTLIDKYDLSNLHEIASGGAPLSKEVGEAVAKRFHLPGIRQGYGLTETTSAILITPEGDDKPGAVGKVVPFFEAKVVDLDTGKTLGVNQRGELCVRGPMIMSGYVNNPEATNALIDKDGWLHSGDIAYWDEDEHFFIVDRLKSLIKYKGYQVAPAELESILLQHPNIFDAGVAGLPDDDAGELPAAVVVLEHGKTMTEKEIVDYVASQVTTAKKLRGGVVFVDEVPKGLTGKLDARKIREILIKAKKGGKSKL

For `c1ccc2cc3c(cc2c1)-c1cccc2cccc-3c12`, the AC50 in [1] was 3.24 µM (active); in [3] it was 11 µM (active); in [5], 4.58 µM (active); in [7], 1.98 µM (active); in [10], 1.19 µM (active). Further, the result in [2], in [4], in [6], in test [8], in test [9] and in [11] was inactive. The outcome in test [12], in [13], in test [14], in test [15], in test [16] and in [17] was inactive.
